# Results taken from PubChem BioAssay (Tox21).
# Values joined by “and” are separate entries in the source; they are usually repeats but may differ in a detail not shown here. Identical values can stand only once. Inconclusive results are not listed. Entries that show only a call come without a potency. A structure can be active in one record and inactive in another. Active and inactive are the calls of the source. Unless noted, calls follow the shape of the dose curve; as a rule, active = well fitted curve in the direction sought with a large enough effect in the repeat runs; inconclusive = weak or mixed curves; inactive = no such curve, though single readings can be large; an effect the other way counts as inactive or inconclusive.
# How the values were obtained:
# [1] = qHTS assay for small molecules that induce genotoxicity in human embryonic kidney cells expressing luciferase-tagged ATAD5 (AID 651632); settings: HEK293T ATAD5-luciferase induction, 16 h; series mostly up to 83.3 µM; also: nearly all actives have a fitted effect of over 15% in size
# In short: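 Increased luciferase signal from ATAD5-tagged reporter cells indicates DNA-damage-driven ATAD5 induction. HEK293T cells are treated for 16 hr at 37C before detection with Amplite.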
# [2] = qHTS assay for small molecule agonists of the p53 signaling pathway - cell viability (AID 651633; calls by dose curve;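 also: p53RE-bla HCT reporter cells with a stable beta-lactamase p53 reporter; nearly all actives have a fitted effect of over 30% in size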); settings: p53RE-bla HCT-116 viability, ATP luminescence, 16 h; series mostly up to 83.3 µM
# In short: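 p53RE-bla cells were treated with compound for 16 hours at 37 C. Cytotoxicity was then measured as CellTiter-Glo luminescence after 30 min at room temperature.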
# [3] = qHTS assay for small molecules that induce genotoxicity in human embryonic kidney cells expressing luciferase-tagged ATAD5 - cell viability (AID 651634; calls by dose curve; also: nearly all actives have a fitted effect of over 25% in size); settings: HEK293T ATAD5-luc cells viability, CellTiter-Fluor, 15.5 h; series mostly up to 83.3 µM
# In short: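 Cytotoxicity counterscreen in HEK293T cells bearing an ATAD5-luciferase reporter: live-cell protease activity measured by CellTiter-Fluor fluorescence after 15.5 hr compound exposure.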
# [4] = qHTS assay for small molecule disruptors of the mitochondrial membrane potential - cell viability (AID 720634; calls by dose curve; also: nearly all actives have a fitted effect of over 20% in size; also: potency is read from the fitted curve at half-maximal effect); settings: HepG2 viability, ATP luminescence (CellTiter-Glo), 1 h; series mostly up to 83.2 µM
# In short: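 After overnight attachment at 37 C, HepG2 cells received compound or DMSO vehicle for 1 hr. Viability is then taken from ATP-driven luminescence following a 30 min room-temperature CellTiter-Glo step.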
# [5] = qHTS assay for small molecule disruptors of the mitochondrial membrane potential (AID 720635); settings: HepG2 mitochondrial membrane potential, Mito-MPS dye ratio; series mostly up to 83.2 µM
# In short: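 HepG2 cells exposed to compound 1 hr at 37C, then Mito-MPS dye 30 min. Ratio read of aggregate (540/590 nm) versus monomer (490/535 nm) fluorescence.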
# [6] = qHTS assay to test for compound auto fluorescence at 590 nm (red) in HepG2 cells (AID 720674); settings: HepG2 autofluorescence, red 540/590 nm, 1 h; series mostly up to 91.3 µM
# In short: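 Fluorescence at 590 nm emission following 540 nm excitation was recorded from HepG2 wells one hour after compound transfer, with DMSO-only wells as vehicle and Rose Bengal sodium equivalency as the scale.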
# [7] = qHTS assay to test for compound auto fluorescence at 535 nm (green) in HepG2 cells (AID 720675); settings: green autofluorescence 485/535 nm, 1 h; series mostly up to 91.3 µM
# [8] = qHTS assay to test for compound auto fluorescence at 460 nm (blue) in HEK293 cells (AID 720678); settings: blue autofluorescence 405/460 nm; series mostly up to 91.3 µM
# In short: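 Intrinsic compound fluorescence is recorded in live HEK293 cultures after overnight incubation at 37C, 5% CO2, using excitation 405 nm and emission 460 nm. Values are referenced to triamterene.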
# [9] = qHTS assay to test for compound auto fluorescence at 590 nm (red) in HEK293 cells (AID 720679); settings: red autofluorescence 540/590 nm; series mostly up to 91.3 µM
# In short: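 Red autofluorescence, HEK293 cells: 2,000 cells/well; attach 4-5 hr 37C; add 23 nL cpd or DMSO; incubate o/n 37C 5% CO2; read Ex540/Em590; Rose Bengal sodium reference.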
Structure (SMILES),outcome [1],Potency [2],Potency [3],Potency [4],Potency [5],outcome [6],outcome [7],outcome [8],outcome [9]
COP(=O)(OC)OC=C(Cl)Cl,inactive,inactive,inactive,inactive,inactive,inactive,inactive,inactive,inactive
CCCC[n+]1ccc(C)cc1,inactive,inactive,inactive,inactive and 48.3 µM (active),,inactive,inactive,inactive,inactive
CCCCCCCCCCCCn1cc[n+](C)c1,inactive,,,154 nM (active) and inactive,,inactive,inactive,inactive,inactive
CC[N+](CC)(CC)CC,,inactive,inactive,inactive,inactive,inactive,inactive,inactive,inactive
Oc1cccc2cccnc12,,,inactive,inactive,,inactive,inactive,inactive,inactive
COc1ccccc1N,inactive,inactive,inactive,inactive,inactive,inactive,inactive,inactive,inactive
CCC[N+]1(C)CCCCC1,inactive,inactive,inactive,inactive,inactive,inactive,inactive,inactive,inactive
CCCCCCCCn1cc[n+](C)c1,inactive,inactive,inactive,inactive,,inactive,inactive,inactive,inactive
O=C(O)c1ccccc1O,,,inactive,,,,,,
CCCC[n+]1ccccc1C,inactive,inactive,inactive,inactive,inactive,inactive,inactive,inactive,inactive
CCCCCCCCCCCC(=O)O,inactive,inactive,inactive,inactive,inactive,inactive,inactive,inactive,inactive
CC(=O)O,,inactive,inactive,,,inactive,inactive,inactive,inactive
CCCCn1cc[n+](C)c1C,inactive,inactive,inactive,inactive,inactive,inactive,inactive,inactive,inactive
O=[N+]([O-])O,,,inactive,,,inactive,inactive,inactive,inactive
O=S(=O)(O)O,,,inactive,inactive,inactive,inactive,inactive,inactive,inactive
C=CCOC(Cn1ccnc1)c1ccc(Cl)cc1Cl (configuration not stated),inactive,inactive,inactive,inactive,,inactive,inactive,inactive,inactive
CCCCCCCCCCCCOS(=O)(=O)O,inactive,,inactive,inactive,inactive,inactive,inactive,inactive,inactive
CC[N+]1(C)CCCC1,inactive,inactive,inactive,inactive,inactive,inactive,inactive,inactive,inactive
CCCC[n+]1ccccc1,inactive,inactive,inactive,inactive,inactive,inactive,inactive,inactive,inactive
CCCC[N+]1(C)CCCCC1,inactive,inactive,inactive,inactive,inactive,inactive,inactive,inactive,inactive
CCCn1cc[n+](C)c1,inactive,,inactive,inactive,inactive,inactive,inactive,inactive,inactive
CCC[N+]1(C)CCCC1,inactive,inactive,inactive,inactive,inactive,inactive,inactive,inactive,inactive
CC(Cl)(Cl)C(=O)O,inactive,,inactive,inactive,inactive,inactive,inactive,inactive,inactive
